Among all 350,000 compounds or so, about 1,600 (0.46%) were called active. This is one part of a sample in which actives are shown more often than they occur.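 The calls were made as follows: active = activation of at least 50%, plus an integration ratio under a set limit after plate pattern correction; inactive = the rest.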

From PubChem BioAssay AID588473 (Sanford-Burnham Center for Chemical Genomics, 2011) come the findings set out here.

The assay has as its system CRF-binding protein / CRF receptor 2 complex (human). The assay can be described thus: agonists of CRF-BP/CRF-R2 complex, primary screen, cell-based, HEK293, calcium dye fluorescence, uHTS (AID 588473).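 Also: plate controls were neutral control wells without compound for no effect and CRF at EC100 for full effect.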 Particulars: calcium dye fluorescence (FLIPR), at 13.2 µM, stronger effect = higher value, percent of saturating CRF peptide response.
Regarding `Cc1nn(CC#N)c(=O)n1N(C)c1ncc(C(F)(F)F)cc1Cl`, the activation was 1.06% (inactive).

Regarding `Cc1ccc2c(c1)nnc1nnc(SCC(=O)O)n12`, the activation is 187% (active).

For the compound `CCCN1C2CCCC1CC(NC(=O)NC13CC4CC(CC(C4)C1)C3)C2` (stereo unspecified), the activation is 0.55% (inactive).

Take `CCCc1cc(=O)n2[nH]c(SCc3ccccc3)nc2n1`: the activation is 1.41% (inactive).

Consider `COc1cccc(N2CC(NC(=O)c3ccc4ccccc4c3)CC2=O)c1` (stereo unspecified), for which the activation is -0.96% (inactive).

`CCOc1cc(C=NNC(=O)CCCC(=O)NN=Cc2ccc(O)c(OCC)c2)ccc1O`: the activation is -2.14% (inactive).

With `CCOC(=O)C1=C(N)N2C(=O)C(C)SC2=C(C(=O)OCC)C1c1cc(OC)c(OC)c(OC)c1` (stereo unspecified), the activation is -0.18% (inactive).

Consider `O=C(N/N=C/c1cc(Br)c(O)c([N+](=O)[O-])c1)C(O)(c1ccccc1)c1ccccc1`, for which the activation is -0.94% (inactive).

In the case of `Nc1cc(C(=O)N2CCN(c3ccccc3Cl)CC2)ccc1N1CC2CC(C1)c1cccc(=O)n1C2` (stereo unspecified), the activation was 0.29% (inactive).

With `CCN(CC)c1ccc2oc(=O)c(C)nc2c1`, the activation was 111% (active).

With `CC(OC(=O)c1ccc(NC(=O)CC#N)cc1)C(=O)Nc1ccc(S(=O)(=O)N2CCCC2)cc1` (stereo unspecified), the activation was -0.83% (inactive).

As for `CC1(C)C2CCC13CS(=O)(=O)NC3C2` (stereo unspecified), the activation was -2.27% (inactive).

Regarding `COc1cc(CCC(=O)OCC(=O)Nc2cccc(S(N)(=O)=O)c2)cc(OC)c1OC`, the activation is 1.86% (inactive).

Take `COc1ccc2c(c1)C(=O)CC(c1ccccc1)O2` (stereo unspecified): the activation is -2.49% (inactive).

For the compound `CC(C)OC(=O)C(C#N)c1nc2ccccc2nc1N1CCN(Cc2ccccc2)CC1` (stereo unspecified), the activation is 4.17% (inactive).

Take `O=S(=O)(N/N=C\c1cccn1-c1ccccc1)c1ccc2ccccc2c1`: the activation is -1.5% (inactive).

In the case of `CC/C(=N\O)C(C)(C)/[N+]([O-])=C/c1ccc(Br)cc1`, the activation was 0.05% (inactive).

As to `COCCCNC(=S)NC(=O)c1ccc([N+](=O)[O-])cc1`, the activation was -0.87% (inactive).

`CCSc1nc2c(c(=O)[nH]1)C(c1cccnc1)C(C(=O)OC(C)C)=C(C)N2` (stereo unspecified): the activation is -11.6% (inactive).

Regarding `COc1ccc(C(=O)NNC(=O)c2cc(C)[nH]n2)cc1`, the activation was -0.62% (inactive).

As for `CC(=O)Nc1ccc(C(=O)NNC(=O)CCCCC(=O)NNC(=O)c2ccc(NC(C)=O)cc2)cc1`, the activation is -1.83% (inactive).

For the compound `CCOc1ccc(NC(=O)c2ccc(CSc3nnnn3C)cc2)cc1`, the activation is 1.79% (inactive).

For the compound `CCOC(=O)[C@H]1[C@H]2COc3ccccc3[C@@H]2N2C(=O)CN(Cc3ccccc3)C(=O)[C@@]12C`, the activation is -0.27% (inactive).

Take `Cc1cccn2c(=O)c(/C=C(\C#N)S(=O)(=O)c3ccc(Cl)cc3)c(N3CCC(C(N)=O)CC3)nc12`: the activation is 9.75% (inactive).

For the compound `COC(=O)C(C)Oc1ccc2c(-c3cccc([N+](=O)[O-])c3)cc(=O)oc2c1` (stereo unspecified), the activation is -3.43% (inactive).

Take `CCOC(=O)/C(C#N)=C/c1ccc(N2CCCCC2)cc1`: the activation is 69.9% (active).

For `CC1Cc2nc(SCC(=O)Nc3ccccc3F)n(C)c(=O)c2S1` (stereo unspecified), the activation is -2.32% (inactive).

On to `CCc1ccc(NC(=O)CN2C(=O)COc3ccc(S(=O)(=O)N4CCCC4)cc32)cc1`, for which the activation is -5.92% (inactive).

Take `CN(C(=O)COC(=O)c1ccc(Br)o1)c1c(N)n(Cc2ccccc2)c(=O)[nH]c1=O`: the activation was 1.22% (inactive).

`CSc1nsc(SCC(=O)Nc2cc(C(=O)O)ccc2C)n1`: the activation is -1.07% (inactive).

Turning to `Cc1noc(C)c1S(=O)(=O)N(C)Cc1ccccc1`, the activation is -2.84% (inactive).

For `COc1ccc(CCNC(=O)C(=O)NCC2OCCN2S(=O)(=O)c2cccs2)cc1OC` (stereo unspecified), the activation is -0.25% (inactive).

With `CCCS(=O)(=O)N1CCC(C(=O)NCCc2ccc(OC)c(OC)c2)CC1`, the activation is -0.54% (inactive).

As for `C/C(CC(=O)NC(C)(C)C)=N\NC(=O)c1ccco1`, the activation is -2.93% (inactive).

`CC(=O)Nc1ccccc1Sc1ccc2c3c(cccc13)C(=O)N(c1ccc(C)cc1)C2=O`: the activation is 87.7% (active).

As to `COc1ccc(-n2c(-c3ccc(Cl)cc3)n[nH]c2=S)c(OC)c1`, the activation was -2.26% (inactive).

Consider `O=c1c2cc(Br)ccc2nc(-c2cccc(Cl)c2)n1O`, for which the activation was 66.9% (active).

As for `O=S(=O)(c1cccc(C(F)(F)F)c1)N1CCN(c2cnccn2)CC1`, the activation is -0.32% (inactive).

`CC1=C(C(=O)OC2CCCCC2)C(c2cccnc2)n2ncnc2N1` (stereo unspecified): the activation was -0.1% (inactive).

As to `Cc1cc(C(=O)COC(=O)C2CC2)c(C)n1-c1ccc(F)cc1`, the activation is -3.55% (inactive).

For the compound `Cc1cccn2c(=O)c(/C=C(\C#N)C(N)=O)c(N3CCCCCC3)nc12`, the activation is -2.5% (inactive).

In the case of `CCOC(=O)Cc1cc(=O)[nH]c(=O)[nH]1`, the activation was -0.34% (inactive).

As to `O=C(CSc1nnc(-c2ccc([N+](=O)[O-])cc2)o1)Nc1ccccn1`, the activation was -0.44% (inactive).

Take `CCN(CC)C(=O)C1=C(C)N(Cc2ccc(F)cc2)C(=O)C(CC(=O)NCc2cccc3ccccc23)C1` (stereo unspecified): the activation was -1.12% (inactive).

As to `O=C(c1ccccc1)c1ccc(C(=O)N2CCN(c3ccccc3)CC2)cc1`, the activation is 0.4% (inactive).

With `Cc1c(NC(=O)c2coc(=O)c(Br)c2)c(=O)n(-c2ccccc2)n1C`, the activation was -1.21% (inactive).

For `O=C(Nc1cccc(F)c1)c1coc(=O)c(Br)c1`, the activation was 67% (active).

For `Cc1ccc(-n2c(C)cc(C(=O)CN3C(=O)C(=O)N(C4CCCC4)C3=O)c2C)cc1`, the activation was 161% (active).

Take `CCC(C)(C)NC(=O)/C=C/c1cc(OC)c(OC)c(S(=O)(=O)N2CCc3ccccc32)c1`: the activation was 3.27% (inactive).

`COc1ccc(/C=C(\C#N)C(=O)ONC2=NCCCCC2)cc1`: the activation is -0.53% (inactive).

Take `COc1ccc(N(CC(=O)N2CCCCCC2)S(=O)(=O)c2ccccc2)cc1`: the activation was 0.06% (inactive).

Regarding `CCN(CC)S(=O)(=O)c1ccc(OC)c(NC(=O)CCc2c(C)noc2C)c1`, the activation is -0.44% (inactive).

With `NC(=O)c1ccc(NC(=O)COC(=O)c2c3c(nc4ccccc24)/C(=C\c2ccc4c(c2)OCO4)CCC3)cc1`, the activation was 255% (active).

`CC1COc2ccccc2N1S(=O)(=O)c1ccccc1` (stereo unspecified): the activation was 2.38% (inactive).

For the compound `Cc1cccc(-c2nnc(SCC(=O)O)n2Cc2ccccc2)c1`, the activation is -1.45% (inactive).

Regarding `COc1ccc(C)cc1NC(=O)CSc1nnc(CC(=O)Nc2ccccc2F)n1C`, the activation is 3.27% (inactive).

In the case of `Cc1ccc(CNC(=O)c2ccc3c(c2)S(=O)(=O)c2ccccc2C3=O)cc1`, the activation was -0.74% (inactive).

Regarding `CCN1/C(=C/c2ccc3ccc(C)cc3[n+]2CC)Sc2ccccc21`, the activation is 143% (active).

Consider `O=S(=O)(c1cccc(C(F)(F)F)c1)N1c2ccccc2-n2cccc2C1c1cccnc1` (stereo unspecified), for which the activation is 138% (active).

`O=C(O)CSc1nccc2ccccc12`: the activation was -1.24% (inactive).

For the compound `COc1ccc2c(c1)OC(O)(C(F)(F)C(F)F)CC2=O` (stereo unspecified), the activation is 66.2% (active).

`Cc1cc(NS(=O)(=O)c2ccc(NC(=O)C(C)Oc3cccc(C)c3C)cc2)nc(C)n1` (stereo unspecified): the activation is -1.14% (inactive).

For the compound `O=C1NC[C@@H](c2ccccc2)OC(=O)[C@H](Cc2ccc(F)cc2)CC/C=C/C[C@H]1CC(=O)N(CCO)Cc1ccccc1`, the activation is 54.7% (active).

For the compound `O=C(O)/C=C/c1ccc(S(=O)(=O)N2CCCCCC2)cc1`, the activation was -6.06% (inactive).

On to `OCCCNC(c1ccccc1)c1ccc(O)cc1` (stereo unspecified), for which the activation was -1.4% (inactive).

With `COc1ccc(-c2c(-c3cc(OC)cc(OC)c3)n(C)c3ccc(-c4ccn[nH]4)cc23)cc1`, the activation was 2.7% (inactive).

Turning to `O=S(=O)(Nc1ccc(-c2ccc(N3CCOCC3)nn2)cc1)c1cc(Cl)ccc1Cl`, the activation was 0.21% (inactive).

For the compound `CCCCCC(=O)NC(=S)NNC(=O)c1ccc([N+](=O)[O-])cc1`, the activation was 96.3% (active).

With `O=S(=O)(Nc1ccccc1N1CCOCC1)c1ccc(Cl)s1`, the activation was 0.68% (inactive).

For the compound `Cc1cc(NS(=O)(=O)c2ccc(NC(=O)c3cccc(OC(F)F)c3)cc2)nc(C)n1`, the activation is 73.2% (active).

As to `CC1CC(NC(=O)/C(C#N)=C/c2ccc[nH]2)CC(C)(C)C1` (stereo unspecified), the activation is 2.1% (inactive).

`COc1ccc2c(c1)SC(C)CC2=O` (stereo unspecified): the activation was -0.7% (inactive).

Take `CCOc1ccc2nc(N3CCCN(C(=O)Nc4ccccc4C)CC3)c(C#N)cc2c1`: the activation is 53.4% (active).

Regarding `CN(CC(=O)Nc1ccccc1F)CC(=O)Nc1ccccc1Br`, the activation is -3.49% (inactive).

As to `N#C/C(=C\N1CCOCC1)S(=O)(=O)c1ccc(Cl)cc1`, the activation was -0.74% (inactive).

`Cc1cc(Nc2ccc(C)c(C)c2)n2ncnc2n1`: the activation was -1.97% (inactive).

As to `CCOc1ccc(NCCC(=O)c2ccc3c(c2)OCO3)cc1`, the activation is -0.43% (inactive).

For the compound `COc1ccc(C(=O)NNC(=S)NC(=O)c2ccccc2)cc1`, the activation was 123% (active).

Regarding `CCC1SC(CC)C(=O)N(CC(=O)NC2CCCCC2)C1=O` (stereo unspecified), the activation is -0.56% (inactive).

With `COc1ccc(CN2CCn3ncc(C(=O)Nc4ccc(Cl)cc4Cl)c3C2=O)cc1`, the activation is 1.96% (inactive).

With `COc1ccc(/C=C(\C#N)C(=O)OCC(=O)N(C)C2CCS(=O)(=O)C2)cc1` (stereo unspecified), the activation was -0.47% (inactive).

Consider `O=C(NC(=O)N1CCOCC1)c1ccccc1`, for which the activation was 5.54% (inactive).

As for `COC(=O)c1cc(NC(=O)c2nn(C)c(=O)c3ccccc23)cc(C(=O)OC)c1`, the activation was -0.23% (inactive).

In the case of `NS(=O)(=O)c1ccc(NC(=O)COC(=O)C2(c3ccc(F)cc3)CCCC2)cc1`, the activation is -2.26% (inactive).

As to `CCOC(=O)CSC1=N/C(=C/c2ccc(-n3cncn3)cc2)C(=O)N1C(C)=O`, the activation is 1.8% (inactive).

As to `Cc1ccc(C(CC(=O)O)NC(=O)c2ccc(S(=O)(=O)N3CCCC3)cc2)cc1` (stereo unspecified), the activation is 0.98% (inactive).

For `N#C/C(=C\c1ccc(N2CCOCC2)o1)C(=O)N1CCOCC1`, the activation was 57.8% (active).

Turning to `Cc1ccccc1NC(=S)NC(=O)Cc1ccc(Cl)cc1`, the activation is 46% (inactive).

Take `CCCN(CCC)c1nc2c(C)cccn2c(=O)c1/C=C1/SC(=S)N(Cc2ccco2)C1=O`: the activation is 36.9% (inactive).

Regarding `CCN=c1sc(C(=O)Nc2ccccc2)c(C)n1CC`, the activation was -2.99% (inactive).

For `CCC(=O)c1cc(F)ccc1OCC(=O)Nc1ccc2c(c1)OCCO2`, the activation was 0.29% (inactive).
